Screens as filed in PubChem.
GPR151 ag = activators of human GPR151; Q8TDV0; actives 1% (n = 650,000); PathHunter beta-arrestin GPR151 cells, luminescence; activation, % at 11.2 µM; in the data active means activation above about 4.9%
Target sequence (Q8TDV0 whole entry, looked up): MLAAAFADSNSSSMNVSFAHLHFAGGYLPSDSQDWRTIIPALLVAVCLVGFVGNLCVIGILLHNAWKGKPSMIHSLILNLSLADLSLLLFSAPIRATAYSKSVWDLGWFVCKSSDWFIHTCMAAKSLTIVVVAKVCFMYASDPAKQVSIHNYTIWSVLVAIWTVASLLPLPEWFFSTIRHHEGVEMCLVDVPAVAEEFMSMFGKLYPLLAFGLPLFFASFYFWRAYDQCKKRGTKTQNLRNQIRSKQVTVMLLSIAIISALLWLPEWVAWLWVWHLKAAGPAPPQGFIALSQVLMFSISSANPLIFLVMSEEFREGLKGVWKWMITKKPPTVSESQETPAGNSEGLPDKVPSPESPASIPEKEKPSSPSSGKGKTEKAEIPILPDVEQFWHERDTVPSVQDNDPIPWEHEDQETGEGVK
TEAD-YAP block = TEAD-YAP interaction inhibition; inhibition, % at 9.12 µM; actives 1.4% (n = 640,000); HEK-TIYL cells, TEAD-Gal4/YAP UAS-luciferase luminescence; in the data active means inhibition above about 32%
FBW7 act = human FBW7 E3 ligase activation, primary screen; actives 0.13% (n = 650,000); normalized activity (activation), % at 26.1 µM; AlphaScreen FBW7–phospho-cyclin E peptide binding, activator screen; Q969H0; in the data active means normalized activity above about 1.9%;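 further: purified mutant Fbw7 with reduced substrate affinity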
MITF primary = human MITF inhibition, primary screen; AID 1259374; actives 0.91% (n = 650,000); AlphaScreen MITF homodimerization, bead proximity signal; inhibition, % at 2.6 µM; in the data active means inhibition above about 50%
Large screens that a line does not name were inactive; ! = a repeat was not active. Hits are enriched below; roughly 3.5% of the tested compounds scored in any of these assays.

COCCn1c(C)cc(C(=O)COC(=O)c2ccccc2Br)c1C	TEAD-YAP block 82
COc1cc(C(=O)Nc2ccc3c(c2)oc2ccccc23)cc(OC)c1OC	TEAD-YAP block 57
O=C(O)CSCC(=O)N1CCC(N2C(=O)Cc3ccccc32)CC1	none
CC1(C)[C@H]2CC=C(CN3CCOc4ccc(CN5CCC(O)CC5)cc4C3)[C@@H]1C2	none
CCc1c(C)nc2c(C(=O)NCCc3ccccc3)c[nH]n2c1=O	none
C=CCCC(=O)NCc1cc(NS(=O)(=O)c2ccccc2Cl)cc(C(=O)OC)c1	none
COC(=O)C(C)n1c(=O)c2c(nc3n(-c4ccccc4)c(C)c(C)n23)n(C)c1=O (configuration not stated)	none
COCCN(Cc1cccnc1)C(Cc1ccccc1)C1CCN(Cc2cnn(C)c2)CC1 (configuration not stated)	FBW7 act 7.6
COc1ccc(-c2cn3c(C(=O)N4CCN(c5ccccc5OC)CC4)csc3n2)cc1	none
COc1cccc(OC)c1C(=O)NC(=S)Nc1ccc(Br)cn1	none
O=C(O)CCCCCN1C(=O)/C(=C\c2ccco2)SC1=S	TEAD-YAP block 37
CCOc1cc(C2CC(=O)Nc3ccc4ccccc4c32)cc(Br)c1O (configuration not stated)	TEAD-YAP block 36
CC(C)C(=O)Nc1c2c(nn1-c1ccc(F)cc1)CS(=O)C2 (configuration not stated)	none
COc1ccc(S(=O)(=O)N2c3ccc(Cl)cc3C(C)=CC2(C)C)cc1	TEAD-YAP block 58
COc1ccc(C2C(C#N)=C(N)N(N(C)C)C3=C2C(=O)CC(c2ccccc2)C3)cc1 (configuration not stated)	none
CCNc1nc(NCc2nc3ccccc3[nH]2)c2ncn(-c3ccccc3)c2n1	none
COc1ccc(NC(=O)CNC(=O)c2nn(-c3ccc(OC)c(OC)c3)c(=O)c3ccccc23)cc1OC	TEAD-YAP block 34
CN(CCc1ccccn1)C1CC(=O)N(c2ccccc2)C1=O (configuration not stated)	none
COc1ccc2c(Cn3cnc4cc([N+](=O)[O-])ccc4c3=O)cc(=O)oc2c1	TEAD-YAP block 64
CC(C)n1c(CN(C)Cc2ccccc2)nc2c1c(=O)n(C)c(=O)n2C	TEAD-YAP block 50
Oc1ccc(C=Nc2cccc3cnccc23)c(O)c1O	MITF primary 61
COc1ccc(C2CC(c3cccs3)=NN2C(=O)CSc2nnc(CNC(=O)COc3ccccc3)n2-c2ccccc2OC)cc1 (configuration not stated)	TEAD-YAP block 32
Cc1cc(C)nc(/N=C(\N)Nc2ccc(C(C)C)cc2)n1	TEAD-YAP block 35
O=C(NCCc1ccccc1)c1ccc2nc(-c3ccc(F)cc3)c(-c3ccc(F)cc3)nc2c1	none
N[C@H](Cc1cccc(F)c1)c1nc2ccc(-c3cn[nH]c3)cc2c(=O)[nH]1	TEAD-YAP block 67.9
CCOc1ccc(-c2cc(=O)c3ccc(NC(=O)c4ccncc4)cc3o2)cc1	none
CC(C)CC(c1nnnn1Cc1ccc(F)cc1)N1CCN(C)CC1 (configuration not stated)	none
CCN1CCN(c2ccc(NC(=O)COc3ccccc3)cc2)CC1	none
COC(=O)Nc1nc2ccc(C(=O)c3ccc(F)cc3)cc2[nH]1	TEAD-YAP block 35!
CCOC(=O)c1c(NC(N)=O)sc2c1CCCC2	none
CC(C)CNc1cc(N2CCOCC2)c2noc3c2c1C(=O)c1ccccc1-3	MITF primary 52
O=C(Cn1ccc(=NCc2ccccc2)cc1)c1ccc(I)cc1	TEAD-YAP block 66
Cc1cc(/C=C2/C(=N)N3C=CSC3=NC2=O)c(C)n1-c1ccccc1	TEAD-YAP block 88
CCCNc1nc(N2CCCC2CO)nc2c1ncn2-c1ccsc1 (configuration not stated)	TEAD-YAP block 37
CC(=O)c1[nH]c(C)c(C(C)=O)c1C	none
NC(=O)c1c(NC(=O)c2ccc(Br)o2)sc2c1CCCCC2	TEAD-YAP block 85.2
O=c1ccc2cc(S(=O)(=O)NCc3ccco3)ccc2o1	none
COc1cccc(C(=O)Nc2ccc(N3CCN(C(=O)C(C)C)CC3)cc2)c1	TEAD-YAP block 46
O=C(CCCc1ccccc1)c1ccc2c(c1)OCCO2	TEAD-YAP block 90.7
CCOc1ccc(-c2nc(-c3ccccn3)no2)cc1	TEAD-YAP block 98
COC(=O)c1ccc2nc(/N=C/c3ccc(N(C)C)cc3)sc2c1	none
Cc1cc(OCC(=O)Nc2c(C)nn(Cc3ccc(F)cc3)c2C)ccc1[N+](=O)[O-]	TEAD-YAP block 54
CC1=CC(=C2C(=O)c3ccccc3C2=O)C=C(C)N1C(C)C	TEAD-YAP block 67.0
Cc1ccc(N2C(=O)c3ccccc3C2Nc2nc(C)cs2)nc1 (configuration not stated)	none
Cc1ccc(C2CC(c3ccc(F)cc3)=NN2c2ccccc2)o1 (configuration not stated)	FBW7 act 1.9
Cc1ccc2c(ccc(/C=C/c3ccc(N(C)C)cc3)[n+]2C)c1	TEAD-YAP block 41
COc1cc(C=C(C#N)C#N)ccc1OC(=O)c1cccs1	none
O=C(NC1CCCCC1)c1cc(-c2ccccc2)on1	none
CC1CC(C)C[N+](=C2C=C(N3CCCC3)CC(C)(C)C2)C1 (configuration not stated)	TEAD-YAP block 77
COc1cccc2c1C(=O)c1c(O)c3c(c(O)c1C2=O)C[C@@](O)(C(C)=O)C[C@@H]3O[C@H]1C[C@H](N)[C@H](O)[C@H](C)O1	TEAD-YAP block 93
O=[N+]([O-])c1ccc(CSC2=NCCN2S(=O)(=O)c2ccc([N+](=O)[O-])cc2)cc1	none
COc1ccc(Nc2nc(NCc3ccccc3)c3ccccc3n2)cc1	TEAD-YAP block 44
O=C(CCCCCn1c(=S)[nH]c2ccsc2c1=O)NCc1ccccc1	none
Cc1ccc(N2C(=O)C(Cl)=C(Nc3cc(Cl)ccc3O)C2=O)cc1	TEAD-YAP block 41
Cn1cnnc1-c1ccc(Nc2ncc(F)c(-c3cc(F)cc(N4CCOCC4)c3)n2)cc1	TEAD-YAP block 72
CCCCOc1c(Cl)cc(C(=O)O)cc1OC	none
c1ccc(-n2ncc3c(NC4CCCCCCCCCCC4)ncnc32)cc1	none
CCn1c2ccccc2c2cc(CN3CCN(Cc4ccc5c(c4)c4ccccc4n5CC)CC3)ccc21	none
COCCNCCCOc1ccc(C(C)C)c(C)c1	none
CCC(C)c1ccccc1OCCOCCN1CCCC1 (configuration not stated)	none
CC(C)(C)c1ccc(C(=O)Nc2c3c(nn2CC(=O)NCC2CCCO2)CSC3)cc1 (configuration not stated)	none
CN(C1CC1)S(=O)(=O)c1ccc(C(=O)Nc2ncnc3c2CCC3)cc1	none
Cn1nnnc1SCC1=C(C(=O)O)N2C(=O)C(N)C2SC1 (configuration not stated)	none
Cc1ccn2c(/C(=C3/N=C(c4ccccc4)OC3=O)N(C)C)cnc2c1	TEAD-YAP block 34
COc1ccccc1NC(=O)CSc1nnc(-c2cccnc2)n1-c1ccccc1C	TEAD-YAP block 69.5
O=C1c2ccccc2C(=O)N1c1ccccc1	none
COCCNc1nc2nonc2nc1N(C)Cc1cccc(OC)c1	none
COc1ccccc1CNC(=O)c1cnn2c(C)c(Cc3ccc(F)cc3)c(C)nc12	none
CCOc1cc(C(=O)Nc2sccc2C(N)=O)cc(OCC)c1OCC	TEAD-YAP block 36
Nc1cccc(-c2cn3c(NC(=O)c4ccccc4)cnc3cn2)c1	none
